# Results taken from PubChem BioAssay.
# Active and inactive are the calls of the source.
# What was measured:
# [1] = compound effects on lung adenocarcinoma cell viability – A549, calcein-AM fluorescence, 48 h, basal, profiling panel (AID 1162); conditions: higher = more signal
# [2] = compound effects on differentiated 3T3-L1 adipocyte viability – cell-based, 3T3-L1 adipocytes, calcein-AM fluorescence, 48 h, basal, profiling panel (AID 1163); conditions: 3T3-L1 adipocytes viability, higher = more signal
# [3] = compound effects on hepatocellular carcinoma cell viability – HepG2, calcein-AM fluorescence, 48 h, basal, profiling panel (AID 1164); conditions: higher = more signal
# [4] = compound effects on multiple myeloma cell viability – MM1S, calcein-AM fluorescence, 48 h, basal, profiling panel (AID 1165); conditions: higher = more signal
# [5] = calcein-AM signal in unstimulated myeloma cells – cell-based, calcein-AM fluorescence, 48 h, PK04 Diversity Set, profiling panel (AID 1166); conditions: RPMI8226 myeloma viability, higher = more signal;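 also: cells grown under basal conditions without added stimulus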
# [6] = JC-1 mitochondrial signal, unstimulated HepG2 cells – cell-based, JC-1 fluorescence, 24 h, 100 nL compound, profiling panel (AID 1167); conditions: HepG2 mitochondrial potential, higher = more signal
# [7] = JC-1 mitochondrial signal, unstimulated adipocytes – cell-based, JC-1 fluorescence, 3T3-L1 adipocytes, 24 h, 100 nL compound, profiling panel (AID 1168); conditions: JC-1 mitochondrial fluorescence, higher = more signal, called active from +8 up or from −8 down
# [8] = JC-1 mitochondrial signal, unstimulated myeloma cells – cell-based, JC-1 fluorescence, RPMI8226, 24 h, 100 nL compound, profiling panel (AID 1169); conditions: JC-1 mitochondrial potential fluorescence, higher = more signal
# [9] = JC-1 mitochondrial signal, unstimulated MM1S myeloma – cell-based, JC-1 fluorescence, 24 h, 100 nL compound, profiling panel (AID 1170); conditions: MM1S mitochondrial potential, higher = more signal
# [10] = resazurin metabolic signal in A549 cells – cell-based, resazurin fluorescence, 24 h, PK04 Diversity Set, profiling panel (AID 1171); conditions: A549 viability, higher = more signal, called active from +8 up or from −8 down
# Also: test concentration not given here.
SMILES,z-score [1],z-score [2],z-score [3],z-score [4],z-score [5],z-score [6],z-score [7],z-score [8],z-score [9],z-score [10]
CC=CC(O)C1C=CC2C(=O)N(C)C(=O)C2N1N(c1ccccc1)c1ccccc1 (stereo not given),-0.716,-1.7,-0.967,0.13,0.0318,-0.0443,-0.149 (inactive),-0.372,-0.106,-0.522 (inactive)
CC(C)C(=C=CC[C@H](O)c1ccc(CO)o1)CCO,-0.0934,-0.33,-0.0026,-1.25,-0.2,-0.427,-0.0538 (inactive),-0.533,0.019,-0.507 (inactive)
[N-]=[N+]=Nc1ccccc1[C@H]1OC(c2ccc(OCCCO)cc2)=N[C@@]1(Cc1ccccc1)C(=O)N1CCOCC1,-1.59,0.539,-1.12,-2.4,-3.94,-0.273,0.598 (inactive),-1.09,-2.67,-2.74 (inactive)
CCCCC(O)C1C=CC2C(=O)N(C)C(=O)C2N1N1CCCCC1 (stereo not given),-1.19,-0.579,-0.267,-0.73,-0.173,-1.59,-0.686 (inactive),0.135,-0.026,-0.377 (inactive)
C=CC[C@]1(C(=O)NCc2ccccc2)N=C(c2ccc(OCCCO)cc2)O[C@H]1c1ccccc1CN=[N+]=[N-],-0.774,0.0129,0.22,-1.28,-1.81,0.24,-0.889 (inactive),-0.787,0.407,0.668 (inactive)
COCCOC(=O)N1C(=O)[C@@]2(c3ccccc31)[C@H](C(N)=O)[C@H]1C(=O)O[C@H](c3ccccc3)[C@H](c3ccccc3)N1[C@@H]2c1ccc(O)cc1,0.75,-0.0824,1.51,0.84,0.248,-0.244,0.571 (inactive),-0.795,0.119,-1.37 (inactive)
O=C1OCCC/C=C\[C@H]2OC34C=CCN(c5ccc6ccccc6c5)C(=O)[C@H]3N(CCCCCO)C(=O)[C@@H]4C12 (stereo not given in full),0.0648,0.456,0.513,0.0795,-0.681,0.337,-0.318 (inactive),0.873,-0.505,0.123 (inactive)
COC(=O)[C@@]1(CCC(=O)OC(C)(C)C)N=C(c2ccc(OCCCO)cc2)O[C@H]1c1ccccc1,-1.68,0.673,-0.968,-2.83,-2.83,-2.01,-0.306 (inactive),-1.1,0.558,-1.8 (inactive)
CCCCCN1CC=CC23O[C@@H]4C=CCOC(=O)[C@@H]4[C@H]2C(=O)N(C(C)CO)[C@@H]3C1=O (stereo not given in full),-0.33,-0.093,-0.177,-0.425,-0.0937,-0.714,0.282 (inactive),-0.704,-0.212,0.0264 (inactive)
CCCC=C(CCC)[C@@H](NS(=O)(=O)c1ccc(Cl)cc1)c1ccc(C(=O)OC)cc1,-1.18,0.391,-0.845,0.48,-0.595,-1.07,-0.542 (inactive),-0.906,-0.98,0.475 (inactive)
COC(=O)[C@@]1(Cc2ccc(OC)cc2)[C@H]2c3cc(C(=O)N4CCCC4)n(CCc4ccc(O)c(O)c4)c3C[C@H]2CN1C(=O)c1ccccc1,-0.393,0.609,-0.0727,-3.36,-2.19,0.923,-1.13 (inactive),-0.445,-1.13,-0.0046 (inactive)
CC(=CC1CCCCC1)[C@@H](NC(=O)c1cccnc1)c1ccc(-c2ccccc2)cc1,-1.3,-0.671,-1.63,-2.15,-2.59,-2.99,-1.26 (inactive),0.597,-0.462,1.49 (inactive)
[N-]=[N+]=Nc1ccccc1C[C@]1(C(=O)N2CCCCC2)COC(c2ccc(OCCCO)cc2)=N1,-0.611,0.761,-0.328,-3.52,-4.33,-0.676,0.00722 (inactive),-1.3,-2.03,1.85 (inactive)
O=C1O[C@@H](c2ccccc2)[C@@H](c2ccccc2)N2[C@@H](c3ccccc3OCCO)[C@]3(C(=O)Nc4ccccc43)[C@@H](C(=O)O)[C@H]12,-0.796,0.266,0.045,-2.64,0.0803,0.249,-0.742 (inactive),0.649,0.554,0.362 (inactive)
C#CCN1[C@@H](Cc2ccc(O)cc2)C(=O)O[C@H](Cc2ccccc2)[C@@H]1/C=C/C1CC1,-2.82,-0.145,-3.44,-3.22,-3.96,-3.57,-0.0548 (inactive),-1.23,-0.744,-1.01 (inactive)
CCCC=C(CCC)[C@@H](NC(=O)OCC(C)C)c1ccccc1,-0.628,0.722,-0.927,-0.0228,-1.71,0.485,-0.594 (inactive),0.0132,-0.558,0.292 (inactive)
COC(=O)c1c2oc(c1C(=O)OC)C(=O)NC1(CCCCC1)c1cn(nn1)C[C@H](Cc1ccccc1)NC(=O)N[C@H](CO)CC2,0.947,-0.0442,0.22,0.813,1.17,0.537,0.691 (inactive),0.564,-0.887,1.09 (inactive)
CO[C@H]1O[C@H](CO)[C@@H](OC(=O)Nc2cccc(F)c2)[C@H](OC(=O)Nc2ccccc2)[C@H]1OC(=O)Nc1ccccc1,-2.2,1.33,-2.94,-1.53,-4.26,-0.389,0.518 (inactive),-1.33,-0.561,-3.72 (inactive)
CCOC(=O)C[C@H]1[C@H](OC(=O)c2ccc(-c3ccccc3)cc2)[C@@H](NC(=O)c2ccccc2)c2cc(OCCCO)ccc2N1C(=O)c1ccc2ccccc2n1,-0.208,-0.0559,0.261,-0.936,-0.617,0.0102,-0.811 (inactive),0.939,-0.386,-0.264 (inactive)
CCCCN1CC=CC23O[C@@H]4C=CCCOC(=O)C4[C@H]2C(=O)N(CCCCCO)[C@@H]3C1=O (stereo not given in full),0.761,0.159,0.858,1.83,0.916,0.84,0.615 (inactive),0.117,-0.832,-0.318 (inactive)
COCC(=C=CC[C@H](O)c1cccc(OCCO)c1)CCO,-0.243,-0.214,-0.909,0.269,0.256,-0.206,0.244 (inactive),-0.574,-0.451,0.614 (inactive)
[N-]=[N+]=Nc1ccccc1[C@H]1OC(c2ccc(OCCCO)cc2)=N[C@@]1(CCS(=O)(=O)c1ccccc1)C(=O)NCc1ccccc1,-0.0804,-0.337,-0.777,-0.99,-0.816,-0.337,-0.327 (inactive),-0.929,-0.673,1.09 (inactive)
Cc1ccc(S(=O)(=O)N2C[C@@H](C(=O)O)[C@H](Sc3ccccc3)C[C@H]2c2ccccc2)cc1,-1.21,-0.27,-0.721,-0.279,-0.45,-0.654,-0.883 (inactive),0.588,0.319,0.111 (inactive)
O=C1C2C=CC(C(O)C=Cc3ccc([N+](=O)[O-])cc3)N(Nc3ccccc3F)C2C(=O)N1c1ccccc1 (stereo not given),-0.212,-0.846,-0.0729,-1.45,-0.343,-1.33,-1.55 (inactive),-0.22,-1.54,0.0067 (inactive)
O=C1C2C=CC(C(O)c3ccc(F)cc3)N(Nc3ccc([N+](=O)[O-])cc3)C2C(=O)N1c1ccccc1 (stereo not given),-0.755,-0.376,0.679,-0.06,-0.313,-0.382,-0.287 (inactive),-0.403,-0.977,0.68 (inactive)
COC(=O)[C@@]1(Cc2ccccc2)[C@H]2c3cc(C(=O)N(C)C)n(CCc4c[nH]c5ccc(O)cc45)c3C[C@H]2CN1C(=O)c1ccccc1,-0.206,0.389,1.22,-0.988,-0.235,-1.3,-0.215 (inactive),-0.532,-1.57,0.349 (inactive)
CC(C)CN1C(=O)[C@@]2(c3ccc([N+](=O)[O-])cc3)CC(=O)N(C3CCCCC3)[C@@H]2c2ccc(CO)cc21,-0.651,0.16,-0.403,0.246,0.0529,0.0665,-0.339 (inactive),0.603,-0.214,-0.881 (inactive)
[N-]=[N+]=Nc1ccccc1C[C@@]1(C(=O)N2CCCCC2)N=C(c2ccc(OCCCO)cc2)O[C@@H]1c1ccccc1,0.93,0.699,1.02,-2.38,-4.45,0.819,0.883 (inactive),-1.19,0.992,1.41 (inactive)
